From PubChem BioAssay
NFkB transloc inh = inhibitors of IL-1B driven NFkB p65 nuclear import, primary screen, imaging, HUVEC, IL-1B stimulus, high-content imaging; HUVEC IL-1B NFkB p65 nuclear translocation imaging; inhibition, % at 2 µM; 94,000 tested, 0.43% active; AID 796, 2007;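 active = inhibition above about 30% together with a positive call from visual inspection of the well image, limit read from the data; inconclusive = inhibition above a set limit but visual check negative; inactive = inhibition not above a set limit, visual check negative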;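 also: nuclear over cytoplasmic p65 intensity ratio measured by imaging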
VCAM1 TNFa inh = inhibitors of TNFa-induced VCAM1 expression, primary screen, imaging, HUVEC, TNFa stimulus, immunofluorescence | 95,000 tested, 0.48% active | inhibition, % at 2 µM | HUVEC TNFa-induced VCAM-1 immunofluorescence, high-content imaging;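 active = inhibition above the batch mean plus 3 SD, with images confirmed as a hit by eye, cut at about 37% in these data; inconclusive = inhibition above that limit but hit not confirmed in images; inactive = inhibition not above that limit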
IL1B cytotox = cytotoxicity in IL-1B stimulated HUVEC, primary screen, cytotoxicity control for IL-1B NFkB translocation project, imaging, Hoechst nuclear count, IL-1B stimulus | HUVEC cell count loss | cell count reduction, % at 2 µM | 94,000 tested, 0.41% active;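 active = cell count reduction more than 3 SD above the screen-wide mean, cut at about 70% in these data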
NFkB transloc pot = enhancers of NFkB p65 translocation in HUVEC – imaging, IL-1B stimulus, high-content imaging, primary screen | HUVEC IL-1B NFkB p65 nuclear translocation imaging | AID 819, 2007 | 94,000 tested, 0.3% active | activation, % at 2 µM;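 active = activation above 40%, about the mean plus 3 SD, also judged a hit on visual image review; inconclusive = activation above 40% but not a hit on visual review; inactive = activation not above 40% and no visual hit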;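 also: percent activation is computed from the nuclear over cytoplasmic p65 intensity ratio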
TNFa cytotox = cytotoxicity in TNFa-stimulated HUVEC, primary screen, cytotoxicity control for VCAM1 expression modulator project, imaging, Hoechst nuclei count; HUVEC TNFalpha-stimulated, Hoechst cell count; cell count reduction, % at 2 µM; 93,000 tested, 0.17% active; AID 848, 2007;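 active = cell count reduction exceeding the screen mean by over 5 SD, scaled to untreated wells per plate, cut at about 78% in these data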;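 also: cells counted after 24 h of TNF alpha exposure following the 1 h pretreatment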
A number is an active result; – = inactive; ? = inconclusive; · = not tested or not shown. An excerpt weighted towards active compounds, which were near 1.5% of everything screened.

SMILES	NFkB transloc inh	VCAM1 TNFa inh	IL1B cytotox	NFkB transloc pot	TNFa cytotox
CC(C)[C@H](NC(=O)c1ccco1)C(=O)OCC(=O)N1CCc2ccccc21	–	–	–	–	–
Cn1c(=O)oc2cc(S(=O)(=O)N3CCN(Cc4ccc5c(c4)OCO5)CC3)ccc21	–	–	87	–	–
COc1cccc(Oc2nc3ncn(Cc4ccccc4)c3c(=O)n2C)c1	–	–	–	–	–
COC(=O)c1cc(C#N)c(NCc2ccc(Cl)cc2Cl)nc1C	–	–	–	–	–
COc1cccc(CNC(=O)C2CCCN(S(=O)(=O)c3c(C)n[nH]c3C)C2)c1 (stereo not drawn)	–	–	–	–	79
Cn1c(CNc2ccccc2O)nc2ccccc21	–	59	–	–	89
OC(COc1c(Cl)cc(Cl)cc1Cl)CN1CCCCC1 (stereo not drawn)	–	–	–	–	–
Cc1nc(CNS(=O)(=O)c2ccc3c(c2)OCCO3)cs1	–	–	–	59	–
O=[N+]([O-])c1nn(-c2ccc3c(c2)OCCO3)n(O)c1=NC1CCCCC1	–	–	–	–	–
Cc1ccccc1-n1cnc2cc(NCc3cccs3)ccc21	–	–	–	–	–
COc1ccc(CN2CCN(C(=O)c3cccnc3)CC2)cc1Br	–	–	–	–	–
COc1ccc(-c2nnc(SCc3ccccc3F)o2)cc1	–	–	–	–	–
Cc1ccc(C(=O)CSc2nnc(-c3ccccc3)o2)cc1	–	–	93.0	–	–
O=C(CCCCn1c(=O)[nH]c2ccsc2c1=O)NCc1ccc2c(c1)OCO2	64	–	–	–	–
COC(=O)Nc1ccc(S(=O)(=O)Nc2ccccc2F)cc1	–	–	–	–	–
CC1(C)Cc2c(cnn2-c2ccccc2)C(=O)/C1=N\NC(=O)c1ccncc1	–	–	–	–	–
O=S(=O)(c1ccc2c(c1)OCCO2)N1CCN(Cc2ccc3c(c2)OCO3)CC1	–	–	–	–	–
COc1c(C)cc(Br)cc1C(=O)O	–	–	90	–	–
COc1ccc(CNc2ccc3c(c2)ncn3-c2ccccc2OC)cc1	–	–	–	–	–
CN1CCN(c2ncccc2S(=O)(=O)N2CCCCC2)CC1	–	–	–	–	–
CN(Cc1cccs1)C(=O)COc1cccc(-n2cnnn2)c1	–	–	–	–	–
CC(C)N1CC(O)=C(c2nc3ccccc3[nH]2)C1=N	–	·	–	–	100.0
O=C1CCC(=O)N1CCc1c[nH]c2ccccc12	–	–	–	–	–
COc1ccccc1N1CCN(C(=O)c2cc(-c3ccc(C)cc3)on2)CC1	–	–	–	–	–
O=C(CN(Cc1ccco1)C(=O)CNS(=O)(=O)c1ccccc1)NCc1ccccc1	–	–	–	–	–
SMILES	NFkB transloc inh	VCAM1 TNFa inh	IL1B cytotox	NFkB transloc pot	TNFa cytotox
CC(C)(C#N)N([O-])C=C[N+](=O)C(C)(C)C#N	–	–	–	–	–
Cc1ccc(CNC(=O)C(Cc2ccccc2)NS(=O)(=O)c2cccs2)cc1 (stereo not drawn)	33	–	–	–	–
Fc1ccccc1CSc1nnc(-c2ccccc2)o1	–	–	91.6	–	–
CC1(C)Cc2c(cnn2-c2ccccc2)-c2c1c1ccccc1n2CC(O)CCl (stereo not drawn)	–	–	91	–	–
O=C(Oc1ccc2ccc(=O)oc2c1)N1CCOCC1	–	90	–	–	79
CC1(C(=O)O)CCC(C(=O)Nc2ccc3ccccc3c2)C1(C)C (stereo not drawn)	–	–	–	–	–
O=C(CCSc1ccccc1)NCC1CCCO1 (stereo not drawn)	–	–	–	–	–
COc1ccccc1-n1cnc2cc(NCc3cccs3)ccc21	–	82	–	–	–
CC(C)C(=O)c1cc2c(cc1NC(=O)c1ccccc1)OCCO2	–	–	–	–	–
CC1(C)CC(=O)c2sc(NC(=O)CCS(=O)(=O)c3ccccc3)nc2C1	–	–	–	–	–
Cc1cc(C)c(OCCCCCNCCO)c(C)c1	–	–	–	42	–
O=C(NCc1ccncc1)C1CCN(S(=O)(=O)Cc2ccccc2)CC1	–	–	–	–	–
Cc1ccc(-c2nnc(-c3ccccc3)o2)cc1	71.8	–	–	–	–
COC(=O)c1cc2sccc2n1CC(=O)Nc1cc(OC)cc(OC)c1	–	–	–	–	–
